Most compounds without a hit are left out; they make up all but 19% or so of the library.
HT1080 IDH1KD tx: kills HT-1080 cells with IDH1 knockdown | hit rate 2% among 360,000 | HT-1080 IDH1 knockdown viability, ATP luminescence, 48 h | Potency, µM (titrated, usually from 46.1 µM), for the others: at the highest dose activity, negative = toxicity, usual class: cytotoxic;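 note: potency is the fitted concentration of half-maximal effect; 0% = DMSO wells and -100% = cell-free medium wells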
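% activity derives from luminescence (CellTiter-Glo), normalised to DMSO and no-cell wells. HT-1080-IDH1KD cells, 750/well, had 48 h compound exposure at 37 °C.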
IL1B secr inh: inhibitors of inflammasome signaling (IL-1 beta secretion) | THP-1 LPS/ATP IL-1B secretion, AlphaLISA, 16 h; stronger effect = lower value | activity change, % at 57.5 µM | hit rate 4.7% among 360,000 | AID 743279; in the data active = activity change below about -50%; inconclusive = mostly about -30% to -49%
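Secreted IL-1B measured by AlphaLISA bead assay after 16 h compound exposure of THP-1 cells; compounds (final up to 57.5 uM) added 1 h before LPS (250 ng/mL) and ATP (1.25 mM) stimulation; lower signal means less secretion.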
DT40 TDP1 CPT: growth inhibition of DT40 Tdp1-/-;hTDP1 cells with camptothecin (screen for TDP1 inhibitors) | Potency, µM (doses to about 46.2 µM), inactives show top-dose activity change, negative = growth inhibition, most hits filed as inhibitors | hit rate 12% among 420,000 | chicken DT40 Tdp1-/-;hTDP1 cells + 20 nM CPT, ATP luminescence, 48 h | AID 686979; note: potency is the fitted concentration of half-maximal effect; nearly all actives have a fitted effect of over 55% in size
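Cell growth measured by CellTiter-Glo luminescence after a minimum 48 h, 37 C compound exposure with 20 nM CPT in Tdp1-knockout DT40 cells stably expressing hTDP1, seeded 400/well; qHTS titration format.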
TDP1 cell noCPT: qHTS for Inhibitors of human tyrosyl-DNA phosphodiesterase 1 (TDP1): qHTS in cells in absence of CPT. DT40 Tdp1-/- hTDP1 cells, no CPT, ATP luminescence, 48 h. Potency, µM (series often up to 46.2 µM), without a hit: at the highest dose activity change, negative = growth inhibition, most hits filed as inhibitors. hit rate 15% among 420,000; note: potency is the fitted concentration of half-maximal effect; nearly all actives have a fitted effect of over 55% in size
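Stably hTDP1-transfected Tdp1-null chicken DT40 cells were treated with library compounds minus camptothecin and grown for at least 48 hr at 37 °C, after which cellular ATP was quantified by luminescence.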
HT1080NT lethal: kills 2HG-producing HT-1080-NT fibrosarcoma cells; HT-1080-NT fibrosarcoma viability, CellTiter-Glo ATP luminescence, 48 h; Potency, µM (top dose mostly 46.1 µM), for the others: at the highest dose activity, negative = less viability, most hits filed as cytotoxic; hit rate 1.6% among 360,000; AID 686970;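 note: NT is the 2HG producing partner of a matched IDH1 knockdown line; potency is the fitted concentration of half-maximal effect; 0% = DMSO-treated cells and -100% = media-only wells without cells; nearly all actives have a fitted effect of over 55% in size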
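HT-1080-NT; 750 cells/well; 5% FBS RPMI; 48 h compound, 37 degrees C; CellTiter-Glo luminescence; curve fitting and curve-class assignment.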
Numbers without * were called inactive; ? = inconclusive; · = no result shown; ! = not confirmed by another sample; [ ] = remark or other dose. Unless noted, calls come from the whole dose curve; as a rule, active = well fitted curve in the direction sought with a large enough effect; inconclusive = small, poorly fitted or top-dose-only effect, or another doubt; inactive = no such curve, though single readings can be large; an effect the other way counts as inactive or inconclusive. Unless noted, % is set by controls: 0 for no effect and ±100 for the full control effect.

SMILES	HT1080 IDH1KD tx	IL1B secr inh	DT40 TDP1 CPT	TDP1 cell noCPT	HT1080NT lethal
Cc1cc(C(=O)NN)c(C)o1	4%	0	1%	11%	-22%
COc1ccc(S(=O)(=O)c2c(Nc3c(C)cccc3C)sc(C(=O)c3ccc4c(c3)OCO4)c2N)cc1	·	·	5.2µM*	2.9µM*	·
O=C(Nc1ccccc1)Nc1nnc(CSCc2ccccc2Cl)s1	?	14	21µM*	?	?
COc1ccc(C2=NN(C(N)=S)C(c3ccco3)C2)cc1 (centres undefined)	-7%	0	?	-23%	9%
Cc1ccc2ncc3c(-c4ccc(F)cc4)nn(-c4cccc(F)c4)c3c2c1	·	·	0%	-2%	·
CCCCCCn1c(SCCCC)nc2c1c(=O)[nH]c(=O)n2C	-4%	3	-13%	?	2%
O=C1C=C(NC2=CC3OC(c4ccccc4)OCC3OC2=O)CCC1 (centres undefined)	21µM*	-117*	8.2µM*	9.2µM*	-26%
Cc1ccc(N2CC(C(=O)NCc3n[nH]c(=O)c4ccccc34)CC2=O)cc1 (centres undefined)	-30%	16	-18%	-24%	-1%
COc1ccc(CCn2c(C)cc(C(=O)CSc3nnc(N)s3)c2C)cc1	-5%	-10	?	?	-13%
CC(=O)Nc1ccc(S(=O)(=O)NC2(C(F)(F)F)NC(=O)N(CCc3ccc(F)cc3)C2=O)cc1 (centres undefined)	·	·	-11%	-10%	·
CC1=C(c2ccc(C)c(C)c2)S(=O)(=O)N=C1N1CCC(C(=O)NCCc2ccc(Cl)cc2)CC1	·	·	13µM*	7.3µM*	·
Cc1cccc(CS(=O)(=O)c2ncc(Cl)c(C(=O)Nc3nc4ccc(F)cc4s3)n2)c1	·	·	2.3µM*	2.3µM*	·
CCOc1ccc(C2C(C(=O)Nc3ccc(OC)cc3)=C(C)Nc3nc(SCc4ccc(Cl)cc4)nn32)cc1 (centres undefined)	·	·	-1%	-23%	·
CCOc1ccc(C(CC(=O)O)NC(=O)Cc2ccc(Cl)cc2)cc1 (centres undefined)	-2%	15	16%	4%	1%
CCC(=O)N1CCN(c2ccccc2NC(=O)COc2ccccc2Cl)CC1	-2%	9	23µM*	?	-20%
O=C(NNC(=O)c1ccccc1[N+](=O)[O-])Nc1ccc(Cl)cc1	11%	-7	9%	-20%	3%
CCOc1ccc(-c2cc(C(=O)NCCc3ccccc3)c3c(-c4ccc(C)cc4)[nH]nc3n2)cc1	·	·	12µM*	15µM*	·
C[C@]12c3[nH]c4ccccc4c3CCN1C(=O)C(CC(=O)NCC13CC4CC(CC(C4)C1)C3)C[C@@H]2C(=O)N1CCOCC1 (some centres undefined)	-16%	-29	16µM*	23µM*	-12%
COc1ccc(NC(=O)NNC(=O)C(C)Oc2ccc3ccccc3c2)cc1 (centres undefined)	1%	-8	13%	2%	3%
O=c1c(-c2ccco2)nc2ccccc2n1C(CCc1ccccc1)c1nc2ccccc2[nH]1 (centres undefined)	-17%	-19	?	?	?
Cc1ccccc1NC(=O)C(=O)NCC1(c2ccccc2)CCCC1	·	·	?	16µM*	·
Cc1cc(NC(=O)CCN2C(=O)C3C4C=CC(C4)C3C2=O)ccc1Br (centres undefined)	-15%	-16	4%	-10%	-29%
CN(Cc1ccc(F)cc1)C(=O)CN1CCN(S(=O)(=O)c2ccc3c(c2)OCCCO3)CC1	4%	-27	-26%	?	-3%
O=C(COc1ccccc1-c1ccccc1)NN=C1CCCC1	?	57	-6%	?	?
CN(C1CCCCC1)S(=O)(=O)c1ccc(NC(=O)C2CCCCC2)cc1	?	-9	16µM*	21µM*	-11%[9.24 µM]
Cc1ccc(Cn2c(N/N=C/c3ccncc3)nc3c2c(=O)n(C)c(=O)n3C)cc1	0%	23	?	18µM*	-22%
Cc1ccc(-c2c[n+](CC(=O)c3cccs3)c3n2CCC3)cc1	-4%	?	3.7µM*	3.3µM*	-24%
CCOc1cc(CN2CCN(S(=O)(=O)c3ccc(C)cc3)CC2)ccc1OC	·	·	?	16µM*	·
O=C(O)/C=C/c1ccc(S(=O)(=O)NCc2ccco2)cc1	9%	-18	4%	0%	4%

Compound activity deposited in PubChem BioAssay by National Center for Advancing Translational Sciences (NCATS).
